Measured values: PubChem BioAssay AID504333 (National Center for Advancing Translational Sciences (NCATS), 2011)
Among all 360,000 compounds or so, about 16,000 (4.4%) were called active. Roughly 9% stayed inconclusive and do not appear here. The full list was thinned out, with actives kept by preference. A number with no mark means an inactive call. Calls come from the whole dose curve; as a rule, active = well fitted inhibition curve with a large enough effect; inconclusive = small, poorly fitted or top-dose-only effect; inactive = no such curve, though single readings can be large or run the other way.

What follows are compounds tested against Bromodomain adjacent to zinc finger domain protein 2B (Homo sapiens) (UniProt Q9UIF8) (assay: qHTS Assay for Inhibitors of BAZ2B). Details: AlphaScreen BAZ2B-H3K14Ac peptide displacement; series mostly up to 114 µM; activity change, negative = inhibition: at the top concentration.
Bromodomain adjacent to zinc finger domain protein 2B (Homo sapiens), sequence (Q9UIF8 whole entry, looked up, the tested form may be a part): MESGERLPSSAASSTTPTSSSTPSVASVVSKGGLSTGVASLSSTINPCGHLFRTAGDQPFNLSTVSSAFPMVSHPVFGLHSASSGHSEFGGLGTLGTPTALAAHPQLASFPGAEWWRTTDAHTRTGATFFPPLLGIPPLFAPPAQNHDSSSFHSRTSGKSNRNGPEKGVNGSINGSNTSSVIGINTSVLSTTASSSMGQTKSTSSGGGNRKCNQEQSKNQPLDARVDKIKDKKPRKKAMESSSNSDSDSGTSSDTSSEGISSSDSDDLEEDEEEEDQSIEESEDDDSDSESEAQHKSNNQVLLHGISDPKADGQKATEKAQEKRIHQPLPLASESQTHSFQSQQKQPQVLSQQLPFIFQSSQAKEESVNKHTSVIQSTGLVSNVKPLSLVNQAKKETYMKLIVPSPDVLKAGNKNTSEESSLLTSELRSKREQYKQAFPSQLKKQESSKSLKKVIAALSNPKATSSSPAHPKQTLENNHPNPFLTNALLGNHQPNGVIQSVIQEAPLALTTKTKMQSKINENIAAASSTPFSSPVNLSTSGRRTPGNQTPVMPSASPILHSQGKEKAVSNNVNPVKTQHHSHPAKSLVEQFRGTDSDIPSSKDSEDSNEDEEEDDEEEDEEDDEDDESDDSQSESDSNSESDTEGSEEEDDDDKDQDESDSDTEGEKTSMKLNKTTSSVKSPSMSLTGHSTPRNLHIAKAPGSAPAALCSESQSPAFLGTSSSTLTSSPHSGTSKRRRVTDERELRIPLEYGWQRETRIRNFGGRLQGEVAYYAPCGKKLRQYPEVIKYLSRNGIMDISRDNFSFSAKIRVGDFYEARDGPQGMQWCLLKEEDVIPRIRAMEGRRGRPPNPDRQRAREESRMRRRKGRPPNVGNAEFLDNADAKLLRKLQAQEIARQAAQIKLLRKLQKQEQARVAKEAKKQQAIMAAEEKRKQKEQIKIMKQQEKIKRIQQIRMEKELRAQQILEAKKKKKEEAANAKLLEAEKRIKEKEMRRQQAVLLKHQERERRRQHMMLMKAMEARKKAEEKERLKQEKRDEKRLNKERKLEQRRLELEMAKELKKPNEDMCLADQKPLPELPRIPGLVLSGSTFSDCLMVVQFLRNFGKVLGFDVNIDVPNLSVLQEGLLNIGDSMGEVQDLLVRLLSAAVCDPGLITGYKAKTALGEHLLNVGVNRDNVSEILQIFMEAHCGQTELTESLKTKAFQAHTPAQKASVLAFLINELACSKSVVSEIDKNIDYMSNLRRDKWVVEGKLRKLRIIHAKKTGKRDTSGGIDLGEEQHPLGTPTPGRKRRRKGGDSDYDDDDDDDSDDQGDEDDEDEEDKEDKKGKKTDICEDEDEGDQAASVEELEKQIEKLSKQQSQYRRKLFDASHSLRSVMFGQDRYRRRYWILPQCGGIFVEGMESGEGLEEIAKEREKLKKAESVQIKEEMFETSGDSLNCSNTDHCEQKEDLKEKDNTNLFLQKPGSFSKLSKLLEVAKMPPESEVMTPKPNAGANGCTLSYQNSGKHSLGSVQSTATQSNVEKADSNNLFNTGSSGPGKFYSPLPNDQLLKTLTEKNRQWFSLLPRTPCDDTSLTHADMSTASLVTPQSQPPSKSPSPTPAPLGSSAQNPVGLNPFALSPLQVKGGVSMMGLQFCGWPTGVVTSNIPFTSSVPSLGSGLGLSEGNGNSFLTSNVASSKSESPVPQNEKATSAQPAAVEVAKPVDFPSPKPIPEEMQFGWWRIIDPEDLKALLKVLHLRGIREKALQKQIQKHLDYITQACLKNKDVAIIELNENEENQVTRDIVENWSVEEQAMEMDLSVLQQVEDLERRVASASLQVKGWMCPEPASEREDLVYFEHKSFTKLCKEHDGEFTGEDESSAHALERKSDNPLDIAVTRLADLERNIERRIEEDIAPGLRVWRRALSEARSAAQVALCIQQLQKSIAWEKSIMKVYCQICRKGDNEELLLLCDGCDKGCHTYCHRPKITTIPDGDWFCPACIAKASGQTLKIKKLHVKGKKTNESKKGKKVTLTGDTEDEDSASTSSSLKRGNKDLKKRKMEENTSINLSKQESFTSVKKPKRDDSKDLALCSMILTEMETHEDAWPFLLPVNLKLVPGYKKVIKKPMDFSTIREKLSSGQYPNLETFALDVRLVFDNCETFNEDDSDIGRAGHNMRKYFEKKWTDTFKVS
Description: BAZ2B (bromodomain adjacent to zinc finger domain, 2B) belongs to a family of ubiquitously expressed bromodomain containing proteins, which biological function has not yet been elucidated. […] The interaction of BAZ2B with ISWI mediated by the BAZ1 motif has recently been described. […] The protocol is based on the AlphaScreen (PerkinElmer) displacement assay developed by NCGC [5], but uses the peptide ligand Biot-H3K14Ac, a high affinity binding partner for BAZ2B, in an AlphaScreen format. Although AlphaScreen has significant advantages with its utility in a variety of epigenetic target assays, the primary screening data provided in this deposition should be used with caution due to the prevalence of screening artifacts. The top compound concentration tested was 110uM in this assay, which increases number of actives and potential artifacts. An AlphaScreen counterscreen is highly recommended to be run against any putative actives to eliminate non-specific artifacts. Alternatively, one can use other AlphaScreen assays in PubChem to filter out promiscuous hits. Eberharter, A. et al. ACF1 improves the effectiveness of nucleosome mobilization by ISWI through PHD-histone contacts. The EMBO journal 23, 4029-4039. 2004. PMID: 15457208 [2] Jones, M.H. et al. A novel family of bromodomain genes. Genomics 63, 40-45. 2000. PMID: 10662543 [3] Yasgar, et al. Compound Management for Quantitative High-Throughput Screening. JALA. 2008 Apr;13(2):79-89. PMID: 18496600 [4] Inglese, et al. Quantitative high-throughput screening: a titration-based approach that efficiently identifies biological activities in large chemical libraries. Proc Natl Acad Sci. 1;103(31):11473-8. 2006. PMID: 16864780 [5] Quinn et al. A chemiluminescence-based method for identification of histone lysine methyltransferase inhibitors. Mol Biosyst 6(5): 782-8. 2010. PMID: 20567762 [6] Baell,Holloway. New substructure filters for removal of pan assay interference compounds (PAINS) from screening libraries and for their exclusion in bioassays. J Med Chem. 53(7):2719-40. 2010. PMID: 20131845 NIH Molecular Libraries Probe Production Network [MLPCN] NIH Chemical Genomics Center [NCGC] Structural Genomics Consortium (SGC) NIH Grant: 5U54 MH084681-02
To each well of a 1,536w plate, 2ul of BAZ2B protein (final 50nM) and 1ul biotinylated histone peptide acetylated at Lys14 [b-H3(5-23)K14Ac] (final 50nM) were added in 1x PBS buffer, pH 7.4, containing 0.01% Tween-20, using a nanoliter dispenser. Formation of a protein-peptide complex proceeded at room temperature for 30 min. A Kalypsys pin-tool was employed to transfer 23 nL of library compound solution in DMSO to each well. Following a 30 min incubation of the protein-peptide complex with compounds at room temperature, a mixture of 40 ug/mL each streptavidin-coated donor and nickel chelate acceptor AlphaScreen beads (final 10 ug/mL) were added in a 1ul dispense for a final volume of 4ul. A brief centrifugation followed (1000rpm, 1 min) and were then incubated protected from the light for 20 min at room temperature. Plates were read on an EnVision multilabel plate reader using the 1,536 plate HTS AlphaScreen aperture (excitation time 80 ms, measurement time 240 ms).
% is set by controls: 0 for no effect and ±100 for the full control effect; potency is the fitted concentration of half-maximal effect.
Note: nearly all actives have a fitted effect of over 60% in size.

Row | Structure (SMILES) | Potency | activity change, negative = inhibition [%]
1 | CCOC(=O)c1cc(NC(=O)c2ccc(F)cc2)c(=O)n2c1oc1ccccc12 |  | -12
2 | COc1ccc(OC)c(CNC(=O)c2c3c(nc4ccccc24)C(=O)N(C2CCCCC2)C3)c1 |  | -9.86
3 | COCCNc1ncnc2c1c(-c1ccccc1)cn2-c1ccc(C)c(Cl)c1 |  | -8.73
4 | CC(=O)Nc1nc(C)c(-c2csc(Nc3ccc(S(N)(=O)=O)cc3)n2)s1 |  | -12.2
5 | COc1cc(C(=O)NCCc2csc3nc(-c4ccccc4C)nn23)cc(OC)c1OC |  | 5.94
6 | Cc1ccc(NC2=C(c3ccc(C(F)(F)F)cc3)C(=O)c3ccccc32)cc1F |  | -12.8
7 | O=C(/C=C/c1ccccc1)Nc1cc(-c2nc3cc(Cl)ccc3o2)ccc1Cl |  | -6.45
8 | O=C(Cn1c(=O)n(-c2ccc(F)cc2)c(=O)c2sc3ccccc3c21)NC1CCCC1 |  | -9.41
9 | COc1ccc(OC)c(NC(=O)CCN2CCC(C)CC2)c1 |  | 3.12
10 | COc1ccc(C2C(C#N)=C(N)Oc3n[nH]c(C)c32)cc1CN1CCN(c2ccc(F)cc2)CC1 (stereo unspecified) | 50.1 µM (active) | 
11 | Cc1ccc(C)c(N2CCN(C(=O)C3CCC(CNS(=O)(=O)c4cccs4)CC3)CC2)c1 (stereo unspecified) |  | -36.8
12 | O=C(CC1C(=O)N(c2ccccc2)C(=O)N1CCc1cccs1)Nc1ccc(F)cc1 (stereo unspecified) |  | -2.54
13 | COc1ccccc1NC(=O)CSc1oc(-c2ccco2)nc1S(=O)(=O)c1ccc(Br)cc1 |  | -18.6
14 | O=C(OCN1C(=O)c2ccccc2C1=O)/C(=C\c1ccco1)NC(=O)c1ccccc1 |  | -5.64
15 | CCOc1ccc(N(C)Cc2cc(=O)oc3ccc(OC)cc23)cc1 | 22.4 µM (active) | 
16 | CCn1ccnc1CN1CCCC(C(=O)c2ccc3c4c(cccc24)CC3)C1 (stereo unspecified) | 50.1 µM (active) | 
17 | CCOc1cccc(NC(=O)c2ccc(F)c(S(=O)(=O)N(CC)c3cccc(C)c3)c2)c1 |  | 8.6
18 | COc1ccc(-c2csc(Nc3ccc(O)cc3)n2)cc1 | 35.5 µM (active) | 
19 | O=C1CC(c2ccccc2)=NN1c1ccc([N+](=O)[O-])cc1 | 25.1 µM (active) | 
20 | COc1ccccc1-c1cc(C(F)(F)F)nc(S(=O)(=O)CCCC(=O)Nc2cc(C)ccc2O)n1 |  | -3.61
21 | O=C(Nc1cc(Cl)cc(Cl)c1)c1ccc2c(c1)N(Cc1cccc(Cl)c1)C(=O)c1ccccc1S2=O (stereo unspecified) |  | 3.3
22 | CCCNC(=O)C(CC)n1nc(CC)n2c(cc3oc(C)cc32)c1=O (stereo unspecified) |  | -2.51
23 | CCOCCCNc1nc(-c2ccccc2)nc2ccccc12 |  | 6.2
24 | COc1ccc(C2C(C(C)=O)=C(O)C(=O)N2Cc2cccnc2)cc1 (stereo unspecified) |  | -37.3
25 | O=C(COC(=O)c1ccco1)NCc1ccc(Cl)cc1 |  | -1.66
26 | Cc1ccc(C(=O)NNc2ncnc3ccccc23)cc1 | 56.2 µM (active) | 

Row | Structure (SMILES) | Potency | activity change, negative = inhibition [%]
27 | Cc1cc(N2CCN(S(=O)(=O)c3ccc(C)c(C)c3)CC2)c2ccccc2n1 |  | -35.4
28 | O=C(CNC(=O)c1ccc(F)cc1)c1ccccc1 |  | 11.6
29 | COc1ccc(C2=NC3(CCCCC3)N(CC(=O)Nc3ccc(C(C)C)cc3)C2=O)cc1 |  | -0.108
30 | C#CCOCCOCCOCCNc1nc(N2CCN(C(=O)[C@H](CCC(=O)O)n3cc(C(N)CO)nn3)CC2)nc(N2CCN(C(=O)[C@H](Cc3ccc(O)cc3)n3cc(C(N)[C@H](C)CC)nn3)CC2)n1 (stereo partly specified) | 39.8 µM (active) | 
31 | CC(=O)N1CCCc2cc(S(=O)(=O)Nc3ccc(Cl)cc3F)ccc21 |  | -5.37
32 | Cc1cc2oc(C(=O)N(Cc3ccc(Cl)cc3)Cc3ccco3)c(C)c2cc1Cl |  | -4.19
33 | CC(C)Sc1oc(-c2cccs2)nc1S(=O)(=O)c1ccc(Cl)cc1 |  | -4.8
34 | Cc1ccc(NC(=O)CN2c3ccccc3S(=O)(=O)c3ccccc32)cc1F |  | -11.7
35 | O=S(=O)(O)Oc1c[nH]c2ccccc12 | 44.7 µM (active) | 
36 | O=C(Nc1n[nH]c(C(F)(F)F)n1)c1cccs1 |  | -9.64
37 | COc1ccc(CN2C(=O)C(NC(=O)c3cccc(C)c3)(C(F)(F)F)N=C2c2ccccc2)cc1 (stereo unspecified) |  | -27.7
38 | COc1cccc(-c2n[nH]c3c2C(c2cccc(O)c2)N(C)C3=O)c1 (stereo unspecified) |  | -16
39 | O=C(CSc1nccn1Cc1ccc(F)cc1)NCc1ccccc1 |  | -22
40 | CN(C)c1ccc(/C=C/C(=O)c2ccc(C(C)(C)C)cc2)cc1[N+](=O)[O-] | 8.91 µM (active) | 
41 | CCCS(=O)(=O)Nc1cccc(-c2cn3ccsc3n2)c1 |  | 3.8
42 | Cc1ccc(C(=O)CC2(O)C(=O)N(CCc3ccccc3)c3ccc(Br)cc32)cc1 (stereo unspecified) |  | -13.9
43 | COc1ccc(NC(=O)CSc2nc(N)c(-c3ccccc3)c(=O)[nH]2)cc1 |  | 0.717
44 | COc1ccccc1CNC(=O)c1ccc(-n2c(C)cc3c2CCCC3)cc1 |  | -9.34
45 | O=c1ccc2c(-c3ccccc3S(=O)(=O)O)c3ccc(O)c(O)c3oc-2c1O | 1 µM (active) | 
46 | Cc1cc2c(cc1S(=O)(=O)CCC(=O)Nc1ccc(OC(F)(F)F)cc1)OCC(=O)N2 |  | 1.13
47 | O=C(O)c1ccc(Cn2c(SCc3ccc(F)cc3)nc3ccncc32)cc1 |  | -1.05
48 | O=C(N/N=C/c1cccnc1)c1cc2ccccc2cc1O |  | -13.6
49 | N#Cc1c(Cl)nc(-c2cccnc2)nc1-c1ccccc1 | 70.8 µM (active) | 
50 | Cc1ccc(C(=O)N2CCc3cc(CNC(=O)c4ccc(Br)cc4)ccc32)cc1 |  | -10.7
51 | COc1ccc(CCNC(=O)c2ccc3c(c2)nc(C)n3-c2ccc(Br)cc2)cc1OC |  | -23.5
